# Test results from the supplement of paper PMC4723716.
# ± gives the uncertainty stated by the source. Over roughly 9,900 compounds, “viability index relative to DMSO control” has its median near 1; the lowest 2% begin near 0.85. What follows is part of a selection rich in the lowest values, with near analogues and random picks from the rest.
# System: Plasmodium falciparum NF54 stage V gametocytes
# Experiment: viability index relative to DMSO control (fraction); higher = less gametocyte killing
# Settings: 2.5 µM, incubation time: 72 h
# In short: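 Viability index is the count of red-stained particles in a well divided by the plate mean of solvent-only wells. Particles of 20–70 µm2 were counted in one imaged field per well after one to two hours with 3 µl of 2.5 µM MitoTracker Red CMXRos and 0.13% saponin. Before staining, P. falciparum NF54 stage V gametocytes in serum-free medium (0.75% gametocytemia, 1.25% hematocrit, 10 µl, 1,536-well plates) were kept with compound at 2.5 µM for 72 hr at 37°C under low oxygen.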
# [1] = library set: Broad Institute DOS
# [2] = library set: Broad Institute Blood Stage
SMILES,viability index [1],viability index [2]
O=C(c1cccc(F)c1)N1CC(=O)N2[C@H](CO)[C@H](c3ccc(-c4cccnc4)cc3)[C@H]2C1,,0.771 ± 0.058
Cc1noc(C)c1NC(=O)N1C[C@@H](O)COC[C@@H]2O[C@H](CC(=O)N3CCc4ccccc4C3)CC[C@H]21,1.08 ± 0.11,
COc1cccc(S(=O)(=O)N[C@H]2CC[C@@H](CC(=O)NC3Cc4ccccc4C3)O[C@@H]2CO)c1,0.999 ± 0.044,
CS(=O)(=O)N1CC(=O)N2[C@@H](CO)[C@H](c3ccc(Br)cc3)[C@@H]2C1,1.05 ± 0.057,
COc1ccc(S(=O)(=O)N(C)C[C@@H]2Oc3c(NC(=O)c4nc5ccccc5s4)cccc3C(=O)N([C@H](C)CO)C[C@@H]2C)cc1,0.951 ± 0.047,
C[C@@H]1CN([C@H](C)CO)C(=O)c2ccccc2-c2ccccc2CO[C@@H]1CN(C)Cc1cccc2c1OCCCO2,0.941 ± 0.019,
C[C@H](CO)N1C[C@H](C)[C@H](CN(C)C(=O)Nc2ccc3c(c2)OCO3)Oc2c(NC(=O)c3nc4ccccc4s3)cccc2C1=O,0.987 ± 0.021,
C[C@@H]1CN([C@@H](C)CO)C(=O)c2ccccc2-c2ccccc2CO[C@H]1CN(C)Cc1ccccc1C(F)(F)F,0.883 ± 0.044,
O=C(NCC[C@H]1CC[C@@H](NC(=O)c2ccncc2)[C@H](CO)O1)Nc1ccc(Cl)cc1,1.17 ± 0.023,
CN1C[C@H]2[C@@H](c3ccccc31)[C@H](CO)N2Cc1ccccc1Cl,1.03 ± 0.064,
C[C@@H]1CN([C@@H](C)CO)C(=O)c2ccccc2-c2ccccc2CO[C@@H]1CN(C)Cc1ccccc1C(F)(F)F,0.8276 ± 0.0015,
Cc1ccc(S(=O)(=O)Nc2ccc3c(c2)C(=O)N(C)[C@@H]2CC[C@H](CC(=O)NCCc4ccncc4)O[C@H]2CO3)cc1,1.04 ± 0.026,
C[C@@H]1CN([C@@H](C)CO)C(=O)c2ccccc2-c2ccccc2CO[C@@H]1CN(C)Cc1cccc(C(=O)O)c1,0.974 ± 0.098,
O=C(C1CCC1)N1CC(=O)N2[C@H](C1)[C@H](c1ccc(Br)cc1)[C@@H]2CO,1.02 ± 0.0049,
C[C@@H]1CN([C@@H](C)CO)C(=O)c2cc(NC(=O)Nc3ccccc3)ccc2O[C@@H](C)CCCCO[C@H]1CN(C)C(=O)Nc1ccccc1,1.11 ± 0.13,
O=C(Cc1cccnc1)N1CC(=O)N2[C@H](C1)[C@@H](c1ccc(/C=C/c3ccccc3)cc1)[C@@H]2CO,1 ± 0.029,
COc1cccc(S(=O)(=O)N(C)C[C@@H]2OCc3ccccc3-c3c(n(C)c4ccccc34)C(=O)N([C@@H](C)CO)C[C@H]2C)c1,0.977 ± 0.016,
C[C@H]1CN([C@@H](C)CO)C(=O)c2ccccc2-c2ccccc2CO[C@H]1CN(C)Cc1cccc2c1OCCCO2,0.825 ± 0.16,
O=C(c1ccccc1F)N1CC(=O)N2[C@H](C1)[C@@H](c1ccc(-c3ccc(F)cc3)cc1)[C@@H]2CO,,0.86 ± 0.04
O=C(NCc1ccccc1)[C@H]1[C@H](CO)[C@H]2Cn3c(cccc3=O)[C@@H]1N2C(=O)Cc1ccccn1,1.01 ± 0.015,
O=C(c1ccc(F)cc1)N1CC(=O)N2[C@H](C1)[C@@H](c1ccc(-c3cccnc3)cc1)[C@@H]2CO,,0.733 ± 0.11
CCCC#Cc1ccc2c(c1)[C@@H]1[C@@H](CCN1S(=O)(=O)c1cccc(F)c1)[C@@H](CO)N2C,1.12 ± 0.051,
COc1cccc(S(=O)(=O)N(C)C[C@H]2OCc3ccccc3-c3c(n(C)c4ccccc34)C(=O)N([C@H](C)CO)C[C@@H]2C)c1,0.975 ± 0.027,

SMILES,viability index [1],viability index [2]
O=C(c1ccccc1)N1CC(=O)N2[C@H](CO)[C@H](c3ccc(-c4ccccc4)cc3)[C@@H]2C1,1.02 ± 0.066,
O=C(Cc1cccnc1)N1CC(=O)N2[C@H](CO)[C@@H](c3ccc(C4=CCCCC4)cc3)[C@H]2C1,0.9507 ± 0.0051,
C[C@H]1CN([C@@H](C)CO)C(=O)c2c(c3ccccc3n2C)-c2ccccc2CO[C@@H]1CN(C)C(=O)NC1CCCCC1,1.04 ± 0.11,
CCc1cnc(N2[C@H](C#N)[C@H](c3ccc(C#Cc4ccccc4F)cc3)[C@H]2CO)s1,0.8872 ± 0.0045,
COc1cccc(S(=O)(=O)N(C)C[C@H]2OCc3ccccc3-c3c(n(C)c4ccccc34)C(=O)N([C@H](C)CO)C[C@H]2C)c1,0.952 ± 0.034,
O=C(C[C@H]1CC[C@@H]2[C@H](COC[C@@H](O)CN2CCc2ccccc2)O1)NCCCN1CCOCC1,1.07 ± 0.054,
COCC(=O)N1CC(=O)N2[C@H](CO)[C@@H](c3ccc(-c4ccccc4F)cc3)[C@@H]2C1,1.07 ± 0.083,
COc1cccc(S(=O)(=O)N(C)C[C@@H]2OCc3ccccc3-c3c(n(C)c4ccccc34)C(=O)N([C@H](C)CO)C[C@@H]2C)c1,0.826 ± 0.058,
CCCN(C)C[C@H]1OCc2ccccc2-c2ccccc2C(=O)N([C@@H](C)CO)C[C@H]1C,0.89 ± 0.011,
O=C(c1ccncc1)N1CC(=O)N2[C@H](C1)[C@@H](c1ccc(-c3cccnc3)cc1)[C@@H]2CO,,0.891 ± 0.059
O=C(c1ccccc1F)N1CC(=O)N2[C@H](CO)[C@H](c3ccc(-c4cccnc4)cc3)[C@H]2C1,,0.742 ± 0.068
Cc1noc(C)c1NC(=O)N(C)C[C@@H]1OCc2cn(nn2)CCCC(=O)N([C@H](C)CO)C[C@@H]1C,1.08 ± 0.1,
C[C@@H]1CN([C@@H](C)CO)C(=O)c2ccccc2-c2ccccc2CO[C@H]1CN(C)Cc1cccc(C(=O)O)c1,0.987 ± 0.016,
O=C(c1ccccc1)N1CC(=O)N2[C@H](CO)[C@@H](c3ccc(-c4ccccc4)cc3)[C@H]2C1,1.018 ± 0.0095,
O=C(c1cccnc1)N1CC(=O)N2[C@H](CO)[C@H](c3ccc(-c4ccccc4F)cc3)[C@H]2C1,1.04 ± 0.041,
C[C@@H]1CN([C@@H](C)CO)C(=O)c2ccccc2-c2ccccc2CO[C@@H]1CN(C)Cc1cccc2c1OCCCO2,1 ± 0.11,
COc1cccc(S(=O)(=O)N(C)C[C@H]2OCc3ccccc3-c3c(n(C)c4ccccc34)C(=O)N([C@@H](C)CO)C[C@H]2C)c1,0.833 ± 0.059,
CC(C)(C)[S@](=O)N1Cc2cc(C(=O)N3CCOCC3)nc(-c3cccc(-c4ccccc4F)c3)c2[C@@H]1CCO,1.07 ± 0.044,
O=C(c1cnccn1)N1CC(=O)N2[C@@H](CO)[C@H](c3ccc(-c4cccc(F)c4)cc3)[C@@H]2C1,1 ± 0.049,
O=C(C[C@@H]1CC[C@@H]2[C@H](COC[C@@H](O)CN2C(=O)c2ccncc2)O1)NCc1cc(F)cc(F)c1,1.05 ± 0.12,
C[C@@H]1CN([C@H](C)CO)C(=O)c2ccccc2-c2ccccc2CO[C@@H]1CN(C)Cc1ccccc1C(F)(F)F,0.806 ± 0.11,
CO[C@H]1CN(C)C(=O)c2ccc(NC(=O)c3cc(C)on3)cc2OC[C@H](C)NC[C@H]1C,0.98 ± 0.029,
O=C(O)[C@H]1[C@H](CO)[C@H]2Cn3c(ccc(C4=CCCCC4)c3=O)[C@H]2N1Cc1ccc2c(c1)OCO2,1.01 ± 0.026,

SMILES,viability index [1],viability index [2]
C[C@H](CO)N1C[C@H](C)[C@H](CN(C)Cc2cccc3c2OCCCO3)OCc2ccccc2-c2ccccc2C1=O,1.04 ± 0.039,
O=C(c1ccccc1)N1CC(=O)N2[C@H](C1)[C@@H](c1ccc(-c3ccccc3)cc1)[C@@H]2CO,0.829 ± 0.051,
COCC(=O)N1[C@H](CO)[C@@H](c2ccccc2)C12CN(Cc1cc(F)ccc1F)C2,1.07 ± 0.023,
CC(C)(C)[S@@](=O)N1Cc2cc(C(=O)NC3CCC3)nc(-c3cccc(Br)c3)c2[C@H]1CCO,0.994 ± 0.058,
O=C(C[C@H]1CC[C@H](NS(=O)(=O)c2ccc(F)cc2)[C@@H](CO)O1)N1CCN(c2ccccc2)CC1,1.09 ± 0.13,
C[C@@H]1CN([C@H](C)CO)C(=O)c2ccccc2-c2ccccc2CO[C@@H]1CN(C)Cc1cccc(C(=O)O)c1,0.958 ± 0.11,
O=C(c1ccccc1F)N1CC(=O)N2[C@H](C1)[C@@H](c1ccc(-c3cccnc3)cc1)[C@@H]2CO,,0.866 ± 0.049
O=C(c1cnccn1)N1CC(=O)N2[C@@H](CO)[C@@H](c3ccc(-c4cccc(F)c4)cc3)[C@@H]2C1,1.02 ± 0.058,
C[C@H]1CN([C@@H](C)CO)C(=O)c2ccccc2-c2ccccc2CO[C@@H]1CN(C)Cc1ccccc1C(F)(F)F,0.843 ± 0.028,
COc1ccc(S(=O)(=O)N(C)C[C@@H]2Oc3ccc(NC(=O)Nc4ccc(C(F)(F)F)cc4)cc3C(=O)N([C@H](C)CO)C[C@H]2C)cc1,0.957 ± 0.08,
C[C@H](CO)N1C[C@H](C)[C@@H](CN(C)Cc2cccc3c2OCCCO3)OCc2ccccc2-c2ccccc2C1=O,1.06 ± 0.093,
C[C@H]1CN([C@@H](C)CO)C(=O)c2ccccc2-c2ccccc2CO[C@H]1CN(C)Cc1ccccc1C(F)(F)F,0.726 ± 0.14,
O=C(NC[C@@H]1[C@H](c2ccccc2)[C@@H](CO)N1C(=O)C1CCC1)NC1CCCC1,0.976 ± 0.12,
O=C(c1cnccn1)N1CC(=O)N2[C@H](CO)[C@@H](c3ccc(-c4cccc(F)c4)cc3)[C@@H]2C1,0.99 ± 0.047,
COc1cccc(S(=O)(=O)N(C)C[C@H]2OCc3ccccc3-c3c(n(C)c4ccccc34)C(=O)N([C@@H](C)CO)C[C@@H]2C)c1,0.956 ± 0.013,
O=C(O)C[C@H]1C[C@H]2c3cc(NC(=O)Nc4ccc(C(F)(F)F)cc4)ccc3O[C@H]2[C@@H](CO)O1,1.06 ± 0.041,
O=C(c1cnccn1)N1CC(=O)N2[C@H](C1)[C@@H](c1ccc(-c3cccc(F)c3)cc1)[C@@H]2CO,1.02 ± 0.012,
C[C@H](CO)N1C[C@H](C)[C@H](CN(C)Cc2ccc(C(=O)Nc3ccccc3N)cc2)OCc2cnnn2CCCC1=O,0.953 ± 0.042,
C[C@H](CO)N1C[C@H](C)[C@H](CN(C)Cc2ccccc2C(F)(F)F)OCc2ccccc2-c2ccccc2C1=O,1 ± 0.015,
C[C@@H]1CN([C@H](C)CO)C(=O)Cc2cc(NC(=O)CCN3CCOCC3)ccc2O[C@@H]1CN(C)Cc1ccc(C(=O)O)cc1,1 ± 0.17,
CO[C@H]1CC[C@@H]2CCOc3c(C#N)cccc3C(=O)N(C)C[C@H](OC)[C@@H](C)C(=O)N(C)C[C@@H]1O2,1.01 ± 0.033,
O=C(c1cccc(F)c1)N1CC(=O)N2[C@H](C1)[C@@H](c1ccc(-c3cccnc3)cc1)[C@@H]2CO,,0.817 ± 0.042
CN1CCN(C(=O)C[C@H]2CC[C@@H]3[C@H](COC[C@H](O)CN3Cc3cccc(-c4ccncc4)c3)O2)CC1,1.08 ± 0.028,
